Compound activity (PubChem BioAssay)
D3 antag = blocks the human D3 dopamine receptor; D3R cells, DiscoveRx beta-arrestin luminescence, antagonist mode; hits give low values; max response, negative = inhibition, %; 2.5% of 360,000 active; AID 652054; in the data active = max response below about -50%; inconclusive = no clear call, values can overlap the other calls; note: % is set by controls: 0 for no effect and ±100 for the full control effect
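Cells expressing the human receptor were seeded at 1500 cells/well, incubated overnight at 37 degrees C in 5% CO2, then exposed to library compounds with dopamine controls for 90 minutes at 37 degrees C before luminescent detection.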
DRD3 agonist = agonists of human D3 dopamine receptor. P35462. D3R DiscoveRx beta-arrestin cells, luminescence, 90 min. max activation, %. 0.58% of 410,000 active; in the data active = max activation above about 30%; note: 0% is about no effect
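Cells at 1500/well, incubated overnight, then treated with pinned compounds (dopamine as control) for 90 min at 37 degrees C. DiscoveRx reagent added for 30 - 60 minutes at room temperature; luminescence read.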
B2AR arrestin = agonists driving beta-arrestin recruitment to human beta2-adrenergic receptor | 0.02% of 330,000 active | beta-arrestin recruitment to beta2AR, cell-based reporter | Potency, µM (titrated, usually from 46.1 µM), inactives show at the top dose activation, usual class: activators | AID 492947; active = well fitted activation curve with a large enough effect; inconclusive = small, poorly fitted or top-dose-only effect;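 note: potency is the fitted concentration of half-maximal effect; 0% = DMSO controls and full agonism = EC100 isoproterenol or metaproterenol; nearly all actives have a fitted effect of over 65% in size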
TSHR antagonist = human thyrotropin receptor antagonism | 0.2% of 330,000 active | P16473 | TSHR-expressing cells, TSH-stimulated cAMP HTRF, 2 h; hits give low values | activity change, negative = inhibition, % at 11.5 µM;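 active = activity change below a set negative limit, meaning inhibition stronger than a set level, cut at about -70% in these data; inconclusive = activity change between two set negative limits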; note: % is set by controls: 0 for no effect and ±100 for the full control effect
Target sequence (P16473 whole entry, looked up): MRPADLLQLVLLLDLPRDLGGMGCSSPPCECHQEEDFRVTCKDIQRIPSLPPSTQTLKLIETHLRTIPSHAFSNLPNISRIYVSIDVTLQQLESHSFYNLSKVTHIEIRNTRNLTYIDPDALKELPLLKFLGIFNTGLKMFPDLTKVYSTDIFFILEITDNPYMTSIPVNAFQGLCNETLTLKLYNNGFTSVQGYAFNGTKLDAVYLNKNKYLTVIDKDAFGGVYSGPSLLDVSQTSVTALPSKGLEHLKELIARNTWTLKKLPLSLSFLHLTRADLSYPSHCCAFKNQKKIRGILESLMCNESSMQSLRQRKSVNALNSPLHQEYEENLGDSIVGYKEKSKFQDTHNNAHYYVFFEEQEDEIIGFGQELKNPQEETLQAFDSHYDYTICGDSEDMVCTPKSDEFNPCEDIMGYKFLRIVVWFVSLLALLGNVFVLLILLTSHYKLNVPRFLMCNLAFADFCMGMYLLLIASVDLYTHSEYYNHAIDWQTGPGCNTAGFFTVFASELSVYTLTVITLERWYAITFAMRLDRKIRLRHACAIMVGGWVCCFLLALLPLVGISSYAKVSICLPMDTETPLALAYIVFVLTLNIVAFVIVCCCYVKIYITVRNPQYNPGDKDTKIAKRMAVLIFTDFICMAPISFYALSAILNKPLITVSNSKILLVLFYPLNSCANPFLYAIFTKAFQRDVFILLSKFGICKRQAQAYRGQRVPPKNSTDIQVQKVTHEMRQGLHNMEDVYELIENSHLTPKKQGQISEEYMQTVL
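Freshly harvested TSHR cells receive pin-tooled compound, then EC80 TSH at 4nM final. After 2 hours at 37 deg C, antibody in lysis buffer and cAMP-d2 are added; 30 minutes at ambient temperature precede the HTRF read.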
* hit, by the source's call. Sampled rows, rich in hits. Any-hit rate of the full collection: about 2.9%.

Screening N#C/C(=C/c1ccc(N2CCCCCC2)o1)c1cccc(F)c1 returned D3 antag -61*, DRD3 agonist -22, B2AR arrestin 5% and TSHR antagonist -9.
For Cc1nc(C)c(C(=O)O)s1 the results were D3 antag -21, DRD3 agonist 47*, B2AR arrestin 0% and TSHR antagonist 1.
COc1cc(OC)c(NC(=O)Nc2ccc3c(c2)N(C)C(=O)c2ccccc2S3)cc1Cl was read as DRD3 agonist 6.
Screening CCC(Nc1ccc(-c2nc(-c3ccccn3)no2)cc1[N+](=O)[O-])c1ccccc1 (centres undefined) returned DRD3 agonist 6.
`CCn1ccc2c(OCC(=O)NCc3ccc(C)cc3)cccc2c1=O` gave DRD3 agonist 7.
CCOC(=O)Cn1c(=O)n(C2CCCCC2)c2nc(-c3ccc(OCC)cc3)nc(C(N)=O)c21 was read as DRD3 agonist -2.
Screening CCOC(=O)c1c(CN(C)C)oc2cc(CN(C)C)c(O)c(CSc3ccccc3)c12 returned D3 antag -59*, DRD3 agonist -21, B2AR arrestin -1% and TSHR antagonist 11.
`CC1CCN(CCc2nc3cc(NC(=O)COc4ccccc4)ccc3n2C)CC1` gave D3 antag -71*, DRD3 agonist -15, B2AR arrestin -1% and TSHR antagonist -3.
CC(NC(=O)NC1CCCCC1)C(c1cccs1)N1CCN(Cc2ccccc2)CC1 (centres undefined) was read as D3 antag -14, DRD3 agonist -7, B2AR arrestin 0% and TSHR antagonist 11.
Screening O=c1[nH]cc(N=Cc2cc(Cl)cc(Cl)c2O)c(=O)[nH]1 returned D3 antag -67*, DRD3 agonist -7, B2AR arrestin 0% and TSHR antagonist -3.
`Cc1ccc2c(Cl)c(C(=O)NCC(c3ccco3)N3CCCC3)sc2c1` (centres undefined) gave D3 antag 1, DRD3 agonist -14, B2AR arrestin 0% and TSHR antagonist 12.
`CCc1ccccc1NC(=O)c1cc2nc(-c3ccc(Br)cc3)cc(C(F)(F)F)n2n1` gave DRD3 agonist -15.
Screening Cc1ccc([N+](=O)[O-])c(OCCN2CCC(Cc3ccccc3)CC2)c1 returned D3 antag -83*, DRD3 agonist -33, B2AR arrestin 0% and TSHR antagonist 6.
`COc1ccccc1-c1cccc(-c2nc(C(=O)Nc3nccs3)cc3c2[C@H](CCO)N(C(C)=O)C3)c1` gave D3 antag -16 and DRD3 agonist -9.
Screening CN1C(=O)/C(=C/c2ccc(O)c([N+](=O)[O-])c2)NC1=S returned D3 antag -74*, DRD3 agonist -15, B2AR arrestin 0% and TSHR antagonist -15.
For O=C(Nc1cccc(Cl)c1)OCCN1CCN(Cc2ccccc2)CCC1=O the results were D3 antag -17, DRD3 agonist 34*, B2AR arrestin -1% and TSHR antagonist 3.
For NC(=O)Cn1c(=O)n(CCCCCC(=O)NCc2ccccc2Cl)c(=O)c2sccc21 the results were DRD3 agonist -1.
For CCOc1ccc(NC(=O)Cc2c(O)c3ccccc3[nH]c2=O)cc1 the results were D3 antag -63*, DRD3 agonist -13, B2AR arrestin 0% and TSHR antagonist 30.
Screening Cc1ccc(Cn2c(C)c(CNCCCc3ccccc3)c(C(=O)O)c2C)cc1 returned DRD3 agonist 8.
For COc1ccc(/C=N/Nc2ncccc2[N+](=O)[O-])c(OC)c1 the results were D3 antag -54*, DRD3 agonist -3, B2AR arrestin 0% and TSHR antagonist -15.
O=C(CSc1nc(=O)n(Cc2ccncc2)c2c1CCC2)Nc1ccccc1 was read as DRD3 agonist 0.
For COc1cc2c(cc1OC)C(c1ccccc1)N(C(=O)CCl)CC2 (centres undefined) the results were D3 antag -62*, DRD3 agonist -2, B2AR arrestin 0% and TSHR antagonist 2.
For CC(=O)NC(c1ccco1)c1cc(Cl)c2ccc(N3CCCCC3)nc2c1O (centres undefined) the results were B2AR arrestin -1% and TSHR antagonist 7.
Screening C=CCOc1ccccc1CNCCCN1CCOCC1 returned D3 antag -59*, DRD3 agonist -14, B2AR arrestin -1% and TSHR antagonist 47.
For C=CCN=c1scc(-c2ccco2)n1/N=C/c1ccc(O)c(O)c1O the results were D3 antag 47, DRD3 agonist 184*, B2AR arrestin 0% and TSHR antagonist -15.
COC(=O)c1cc(S(=O)(=O)N2CCOCC2)c(Cl)cc1N1CCOCC1 was read as D3 antag inconclusive, DRD3 agonist 2, B2AR arrestin 0% and TSHR antagonist 8.
Screening O=C(CSc1nc2ccccc2nc1Cc1ccc(Cl)cc1)N1CCCc2ccccc21 returned DRD3 agonist -15.
CC(C)c1ccc(/C=C(\c2nc3ccccc3[nH]2)S(=O)(=O)c2ccccc2)cc1 was read as D3 antag -73*, DRD3 agonist -11, B2AR arrestin 0% and TSHR antagonist -22.
Screening CCc1ccc(-n2c(=O)c3sc4ccccc4c3n(CC(=O)NC3CCCC3)c2=O)cc1 returned DRD3 agonist 2.
CC(C)c1ccc(NC(=O)NC2CC3CCC(C2)N3Cc2cccs2)cc1 (centres undefined) was read as D3 antag inconclusive, DRD3 agonist -19, B2AR arrestin -1% and TSHR antagonist -5.
`O=c1/c(=C\c2ccc(O)cc2)sc2n1C(c1ccccc1)C(c1ccccc1)=NN=2` (centres undefined) gave D3 antag -59*, DRD3 agonist -28, B2AR arrestin 0% and TSHR antagonist -2.
`COc1ccccc1Nc1sc(C(=O)c2ccc3c(c2)OCO3)c(N)c1S(=O)(=O)c1ccccc1` gave DRD3 agonist -21.
`Cc1ccc(OCCCCN2CCCC(C)C2)c([N+](=O)[O-])c1` (centres undefined) gave D3 antag -80*, DRD3 agonist -18, B2AR arrestin 1% and TSHR antagonist -5.
`COc1ccc(/C=C/c2ccc3c(Br)ccc(O)c3n2)cc1` gave D3 antag inconclusive, DRD3 agonist -20, B2AR arrestin 0% and TSHR antagonist 5.
Screening Oc1ccccc1C1=Nc2ccccc2N=C(c2ccco2)C1 returned D3 antag 8, DRD3 agonist -18, B2AR arrestin 0% and TSHR antagonist 7.
Screening COc1ccccc1N1CCN(C2CCCN(C(=O)c3cccc(-c4ccco4)c3)C2)CC1 (centres undefined) returned D3 antag -66*, DRD3 agonist -13, B2AR arrestin 0% and TSHR antagonist 6.
For CC1CCN(Cc2cc(=O)oc3cc4c(cc23)CCCC4)CC1 the results were D3 antag -98*, DRD3 agonist -18, B2AR arrestin -1% and TSHR antagonist 7.
For Cc1ccc(OCCSc2nc3ccccc3n2CC(=O)N2CCCCC2)cc1C the results were DRD3 agonist 3.
